Source: the supplement of paper PMC8728848
The sample as a whole holds a higher share of the strongest signals than the screen did.

Tests used:
Assay in all cases: glycan array binding signal (z-score within array); higher = stronger binding
Details in all cases: glycan notation: IUPAC condensed, linker removed
[1] = biological target: GlcNAc(b1-3)Gal(b1-4)Glc
In short: (§1)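 Glycan array binding is given as a within-array Z-score, which can be read as non-binding when negative. The arrays, 3228 of them, came from the Consortium for Functional Glycomics database and were retained only where the protein sequence was available. Z-scores were averaged across arrays of the same protein sequence at different concentrations or buffers and across linkers.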

[2] = biological target: GlcNAc(b1-3)Gal(b1-4)GlcNAc(b1-3)Gal(b1-4)GlcNAc(b1-3)Gal(b1-4)GlcNAc(b1-2)[GlcNAc(b1-3)Gal(b1-4)GlcNAc(b1-3)Gal(b1-4)GlcNAc(b1-3)Gal(b1-4)GlcNAc(b1-6)]Man(a1-6)[GlcNAc(b1-3)Gal(b1-4)GlcNAc(b1-3)Gal(b1-4)GlcNAc(b1-3)Gal(b1-4)GlcNAc(b1-2)Man(a1-3)]Man(b1-4)GlcNAc(b1-4)[Fuc(a1-6)]GlcNAc
In short: as §1

[3] = biological target: GlcNAc(b1-3)Gal(b1-4)GlcNAc(b1-6)[Gal(b1-3)]GalNAc
In short: as §1

[4] = biological target: Kdn(a2-3)Gal(b1-3)GalNAc
In short: as §1

[5] = biological target: Man(a1-3)[Man(a1-6)]Man
In short: as §1

[6] = biological target: Man(a1-3)[Man(a1-6)]Man(a1-6)[Man(a1-3)]Man
In short: as §1

[7] = biological target: Neu5Ac(a2-3)Gal(b1-3)GalNAc(b1-3)Gal(b1-4)GlcNAc
In short: as §1

[8] = biological target: Neu5Ac(a2-3)Gal(b1-3)GlcNAc(b1-2)Man(a1-3)[Neu5Ac(a2-3)Gal(b1-3)GlcNAc(b1-2)Man(a1-6)]Man(b1-4)GlcNAc(b1-4)GlcNAc
In short: as §1

[9] = biological target: Neu5Ac(a2-3)Gal(b1-3)[Fuc(a1-4)]GlcNAc
In short: as §1

[10] = biological target: Neu5Ac(a2-3)Gal(b1-3)[Neu5Ac(a2-6)]GlcNAc(b1-3)[Fuc(a1-3)[Gal(b1-4)]GlcNAc(b1-6)]Gal(b1-4)Glc
In short: as §1

[11] = biological target: Neu5Ac(a2-3)Gal(b1-4)Glc
In short: as §1

[12] = biological target: Neu5Ac(a2-3)Gal(b1-4)GlcNAc(b1-2)Man
In short: as §1

[13] = biological target: Neu5Ac(a2-3)Gal(b1-4)GlcNAc(b1-3)Gal(b1-4)GlcNAc(b1-2)Man(a1-3)[Neu5Ac(a2-3)Gal(b1-4)GlcNAc(b1-3)Gal(b1-4)GlcNAc(b1-2)Man(a1-6)]Man(b1-4)GlcNAc(b1-4)GlcNAc
In short: as §1

[14] = biological target: Neu5Ac(a2-3)Gal(b1-4)GlcNAc(b1-3)Gal(b1-4)GlcNAc(b1-3)Gal(b1-4)GlcNAc
In short: as §1

[15] = biological target: Neu5Ac(a2-3)Gal(b1-4)GlcNAc(b1-3)Gal(b1-4)GlcNAc(b1-3)Gal(b1-4)GlcNAc(b1-2)Man(a1-3)[Neu5Ac(a2-3)Gal(b1-4)GlcNAc(b1-3)Gal(b1-4)GlcNAc(b1-3)Gal(b1-4)GlcNAc(b1-2)Man(a1-6)]GalNAc
In short: as §1

[16] = biological target: Neu5Ac(a2-3)Gal(b1-4)GlcNAc(b1-6)[Neu5Ac(a2-3)Gal(b1-3)]GalNAc
In short: as §1

[17] = biological target: Neu5Ac(a2-3)Gal(b1-4)[Fuc(a1-3)]GlcNAc
In short: as §1

[18] = biological target: Neu5Ac(a2-3)Gal6S(b1-4)[Fuc(a1-3)]GlcNAc
In short: as §1

[19] = biological target: Neu5Ac(a2-6)Gal
In short: as §1

[20] = biological target: Neu5Ac(a2-6)Gal(b1-4)GlcNAc(b1-2)Man(a1-6)[Gal(b1-4)GlcNAc(b1-2)Man(a1-3)]Man(b1-4)GlcNAc(b1-4)GlcNAc
In short: as §1

[21] = biological target: Neu5Ac(a2-6)Gal(b1-4)GlcNAc(b1-2)[Neu5Ac(a2-6)Gal(b1-4)GlcNAc(b1-4)]Man(a1-3)[GlcNAc(b1-4)][Neu5Ac(a2-6)Gal(b1-4)GlcNAc(b1-2)[Neu5Ac(a2-6)Gal(b1-4)GlcNAc(b1-6)]Man(a1-6)]Man(b1-4)GlcNAc(b1-4)GlcNAc
In short: as §1

[22] = biological target: Neu5Ac(a2-6)Gal(b1-4)GlcNAc(b1-3)Gal(b1-4)GlcNAc(b1-2)Man(a1-3)[Neu5Ac(a2-6)Gal(b1-4)GlcNAc(b1-3)Gal(b1-4)GlcNAc(b1-2)Man(a1-6)]GalNAc
In short: as §1

[23] = biological target: Neu5Ac(a2-6)Gal(b1-4)GlcNAc(b1-3)Gal(b1-4)GlcNAc(b1-3)Gal(b1-4)GlcNAc
In short: as §1

[24] = biological target: Neu5Ac(a2-6)Gal(b1-4)GlcNAc(b1-3)Gal(b1-4)GlcNAc(b1-3)Gal(b1-4)GlcNAc(b1-2)Man(a1-3)[Neu5Ac(a2-6)Gal(b1-4)GlcNAc(b1-3)Gal(b1-4)GlcNAc(b1-3)Gal(b1-4)GlcNAc(b1-2)Man(a1-6)]GalNAc
In short: as §1

[25] = biological target: Neu5Ac(a2-6)Gal(b1-4)GlcNAc(b1-3)Gal(b1-4)GlcNAc(b1-3)[Neu5Ac(a2-6)Gal(b1-4)GlcNAc(b1-3)Gal(b1-4)GlcNAc(b1-6)]GalNAc
In short: as §1

[26] = biological target: Neu5Ac(a2-6)Gal(b1-4)GlcNAc(b1-3)Gal(b1-4)[Fuc(a1-3)]GlcNAc(b1-3)Gal(b1-4)[Fuc(a1-3)]GlcNAc
In short: as §1

[27] = biological target: Neu5Ac(a2-8)Neu5Ac(a2-8)Neu5Ac(a2-3)[Gal(b1-3)GalNAc(b1-4)]Gal(b1-4)Glc
In short: as §1

[28] = biological target: Neu5Ac(b1-6)GalNAc
In short: as §1

[29] = biological target: Neu5Gc(a2-8)Neu5Gc(a2-3)Gal(b1-4)GlcNAc(b1-3)Gal(b1-4)GlcNAc
In short: as §1

B1: LTL (Lotus tetragonolobus), P19664 (protein)
chain: VSFNYTEFKDDGSLILQGDAKIWTDGRLAMPTDPLVNNPKTTRSAGRALYATPVPIWDSATGNVASFVTSFNFLFVIRELKYTPTDGLVFFLAPVGTEIPSGSTGGFLGIFDGSNGFNQFVAVEFDSYHNIWDPKSLRSSHVGIDVNSIMSLKAVNWNRVSGSLEKATIIYDSQTNILSVVMTSQNGQITTIYGTIDLKTVLPEKVSVGFSATTGNPEREKHDIYSWSFTSTLKEPEEQA
- glycan array binding signal (z-score) [1]: -0.196
- glycan array binding signal (z-score) [2]: 0.185
- glycan array binding signal (z-score) [3]: -0.142
- glycan array binding signal (z-score) [4]: 0.043
- glycan array binding signal (z-score) [5]: -0.207
- glycan array binding signal (z-score) [6]: 0.02
- glycan array binding signal (z-score) [7]: -0.26
- glycan array binding signal (z-score) [8]: -0.099
- glycan array binding signal (z-score) [9]: 0.005
- glycan array binding signal (z-score) [10]: -0.123
- glycan array binding signal (z-score) [11]: -0.023
- glycan array binding signal (z-score) [12]: 0.022
- glycan array binding signal (z-score) [13]: 2.77
- glycan array binding signal (z-score) [14]: -0.035
- glycan array binding signal (z-score) [15]: 5.64
- glycan array binding signal (z-score) [16]: -0.237
- glycan array binding signal (z-score) [17]: -0.31
- glycan array binding signal (z-score) [18]: 2.84
- glycan array binding signal (z-score) [19]: -0.162
- glycan array binding signal (z-score) [20]: -0.242
- glycan array binding signal (z-score) [21]: -0.15
- glycan array binding signal (z-score) [22]: 1.11
- glycan array binding signal (z-score) [23]: -0.226
- glycan array binding signal (z-score) [24]: 2.02
- glycan array binding signal (z-score) [25]: 3.76
- glycan array binding signal (z-score) [26]: -0.039
- glycan array binding signal (z-score) [27]: 0.131
- glycan array binding signal (z-score) [28]: -0.326
- glycan array binding signal (z-score) [29]: -0.15
